# Pf growth 96h: Primary qHTS for delayed death inhibitors of the malarial parasite plastid, 96 hour incubation. P. falciparum luciferase reporter growth, 96 h. Potency, µM (top dose mostly 28.7 µM), for the others: at the top dose activity change, negative = inhibition, most hits filed as inhibitors. 6.9% of 320,000 active; also: potency is read from the fitted curve at half-maximal effect
#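 Erythrocytes infected with luciferase-expressing P. falciparum were dispensed at 2% hematocrit and 0.05% parasitemia (final), then incubated with compounds 96 hours at 37 C in 5% CO2. Luminescence after detection reagent addition reported growth.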
# Giardia FBPA inh: qHTS Assay for Inhibitors of Fructose-1,6-bisphosphate Aldolase from Giardia Lamblia; purified Giardia FBPA; Potency, µM (series often up to 59.6 µM), for the others: at the highest dose activity, negative = inhibition, hits mostly inhibitors; 0.71% of 290,000 active; also: potency is read from the fitted curve at half-maximal effect; nearly all actives have a fitted effect of over 55% in size
# Target sequence (A8B2U2 whole entry, looked up): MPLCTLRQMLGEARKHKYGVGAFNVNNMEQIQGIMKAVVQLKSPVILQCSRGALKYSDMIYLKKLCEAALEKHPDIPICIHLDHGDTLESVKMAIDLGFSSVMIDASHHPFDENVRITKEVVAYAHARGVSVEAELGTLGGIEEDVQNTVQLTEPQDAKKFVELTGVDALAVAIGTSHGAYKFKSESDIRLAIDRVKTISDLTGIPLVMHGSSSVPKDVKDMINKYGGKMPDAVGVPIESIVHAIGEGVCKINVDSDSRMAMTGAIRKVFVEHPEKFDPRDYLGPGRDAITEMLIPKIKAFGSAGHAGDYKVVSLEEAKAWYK
#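 Giardia FBPA (40 nM reagent) was preincubated 10 min at RT with compound (up to 57.5 uM final), then substrate plus GAPDH/TPI/NAD/arsenate coupling system with diaphorase/resazurin was added; resorufin fluorescence (525/598 nm) was read after 20 min.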
# Pf growth 48h: Primary qHTS for delayed death inhibitors of the malarial parasite plastid, 48 hour incubation | 5.9% of 310,000 active | P. falciparum luciferase growth in erythrocytes, 48 h | Potency, µM (top dose mostly 28.7 µM), inactives show at the highest dose activity change, negative = inhibition, hits mostly inhibitors; also: potency is read from the fitted curve at half-maximal effect
#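 Read-out is firefly luciferase luminescence from an integrated reporter in P. falciparum, so falling signal marks reduced parasite growth. Infected erythrocytes were at 2% hematocrit and 0.1% parasitemia (final) in Albumax-supplemented RPMI 1640.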
# HCMV antiviral: qHTS Assay for inhibitors of the human cytomegalovirus (HCMV). HFF cells, HCMV-luciferase reporter, 72 h; active compounds read low. activity change, negative = inhibition, % at 57.5 µM. 4.5% of 410,000 active. AID 1259415, 2018; in the data active = activity change below about -60%; inconclusive = no clear call, values can overlap the other calls; inactive = above about -39%
#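 Steps: HFFs plated, 16 h 37C; compounds added; HCMV-luciferase added to MOI 1 PFU/cell; 72 h 37C; OneGlo reagent, 5 min room temperature; luminescence read, normalized to controls.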
# Sm TGR block: qHTS Assay for the Inhibitors of Schistosoma Mansoni Peroxiredoxins. Schistosoma mansoni thioredoxin glutathione reductase (TGR), Q962Y6. purified TGR, DTNB reduction, TNB absorbance 405 nm. Potency, µM (highest dose often 114 µM), for the others: at the highest dose activity change, negative = inhibition, most hits filed as inhibitors. 3% of 360,000 active. AID 485364, 2010; also: potency is read from the fitted curve at half-maximal effect; nearly all actives have a fitted effect of over 60% in size
#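 First, TGR (20 nM dispensed) and NADPH were mixed with compound. Second, a 15 min room-temperature incubation followed. Third, further NADPH and then DTNB were added to start the reaction. Finally, TNB absorbance was monitored kinetically.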
# * = called active by the depositor; ? = inconclusive; . = no result given; + = active, no number. In the library only some 14% were active in any assay of this set; here they are far more common. Unless noted, calls follow the shape of the dose curve; as a rule, active = well fitted curve in the direction sought with a large enough effect; inconclusive = small, poorly fitted or top-dose-only effect, or another doubt; inactive = no such curve, though single readings can be large; an effect the other way counts as inactive or inconclusive. % is scaled to controls: 0 for no effect and ±100 for the full control effect.
SMILES,Pf growth 96h,Giardia FBPA inh,Pf growth 48h,HCMV antiviral,Sm TGR block
Cc1c(C)c2ccc(OCC(=O)NC(Cc3ccc(Cl)cc3)C(=O)O)cc2oc1=O (centres undefined),?,23.3%,26.3%,-37.5,-2.3%
N#Cc1nc(Cc2cccc3ccccc23)oc1N1CCOCC1,2.08µM*,1.9%,?,-13.3,-21.2%
COc1ccc2[nH]c3c(c2c1)CCN(C(=O)c1cccc(Cl)c1)C3c1ccc(F)cc1 (centres undefined),.,.,.,-72.9*,1.5%
CCOC(=O)c1c(C)[nH]c(C)c1C(=O)COC(=O)/C=C/c1cccc(F)c1,?,0.6%,?,47.0,-28.9%
Cc1ccc(N(CC(=O)NC2CCCC2)C(=O)c2ccc(C)s2)cc1,-3.7%,-2.3%,-19.9%,-5.0,.
Cc1cc(C)c2c(CC(=O)NN(C)C)coc2c1,?,0.4%,8.6%,-39.3,0.5%
Nc1ccc(C(=O)N/N=C\c2ccc(OC(=O)c3ccccc3Cl)cc2)cc1,15.1%,-5.7%,33.7%,-11.3,-2.4%
COc1ccc(-c2csc(NC(=O)CN3C(=O)C4CC=CCC4C3=O)n2)cc1 (centres undefined),53.0%,.,-15.0%,-15.4,4.8%
CCOc1ccc(Cn2ccnc2CCl)cc1[N+](=O)[O-],?,-11.0%,9.9%,9.9,0.3%
O=C(C1CCC1)N1CC(=O)N2[C@H](CO)[C@@H](c3ccc(Br)cc3)[C@@H]2C1,.,.,.,-5.2,.
COc1cc2c(=O)n(Cc3ccccc3)c(=O)n(CC(=O)NCc3ccco3)c2cc1OC,3.7µM*,4.7%,?,19.9,2.4%
CC(C)CCOc1ncnc2c1sc1nc3c(cc12)CSC(C)(C)C3,?,4.6%,11.7µM*,7.2,-22.7%
CS(=O)(=O)c1ccc(C(=O)OCc2nnc(-c3ccc(Cl)cc3)o2)cc1[N+](=O)[O-],-1.6%,2.0%,21.0%,.,2.51µM*
O=C(CCCN1C(=O)/C(=C/c2ccccc2Cl)SC1=S)Nc1ccccn1,?,-1.1%,-18.1%,-97.0*,14.2%
CC(C)(C)c1nc(S(=O)(=O)c2ccc(Cl)cc2)c(N2CCOCC2)o1,25.7%,6.5%,.,-17.5,8.91µM*
CCC(C)/C=C(C)/C=C/C1=CC2=C(Cl)C(=O)C(C)(OC(C)=O)C(=O)C2=CO1 (centres undefined),9.28µM*,-5.0%,?,.,-21.0%
O=C(c1ccc(S(=O)(=O)NCc2ccco2)cc1)N1CCN(Cc2ccc3c(c2)OCO3)CC1,-8.1%,0.1%,-5.2%,-68.4*,-0.9%
CCC[C@H]1[C@@H](NS(=O)(=O)c2c(C)cc(C)cc2C)CC[C@@]23CCCN2C(=O)CCC[C@@H]13,.,.,.,-29.8,.
CC(=O)Nc1ccc(-c2csc(NC(=O)C3CC(=O)N(c4ccc5c(c4)OCCO5)C3)n2)cc1 (centres undefined),?,-15.7%,?,?,2.0%
COc1ccc(S[C@]2(c3nc(C)no3)CC(=O)N(S(=O)(=O)c3ccc(F)cc3)[C@@H]2c2ccc(OC)cc2)cc1,.,.,.,-17.7,.
CC1CCCCC1NC(=O)CC1Oc2ccccc2NC1=O (centres undefined),-19.9%,0.6%,.,-66.3*,0.0%
C/C(=N/NC(=O)c1ccncc1)c1cc2ccc(O)cc2oc1=O,?,-25.3%,18.8%,?,-12.5%
COc1ccc(OC)c(NC(=O)COC(=O)CCCN2C(=O)c3ccccc3C2=O)c1,18.3%,0.7%,4.8%,48.1,1.8%
O=C(Cn1c2ccccc2c(=O)c2ccccc21)Nc1cccc(F)c1,?,2.9%,14.7µM*,8.2,8.3%
Cc1cc(NC(=O)CS(=O)(=O)c2cn(Cc3ccccc3Cl)c3ccccc23)no1,0.586µM*,-0.3%,0.0%,?,-2.3%
